# Experimental data from PubChem BioAssay (NCI).
# Values joined by “and” are separate entries in the source; they are usually repeats but may differ in a detail not shown here. Identical values can stand only once. The panel holds about 83,000 compounds, 20% with a hit somewhere; the sample as a whole holds those more often.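 Cell lines were cultured in 96-well plates, exposed to a single compound concentration, and assessed for percent growth 48 hours later.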 A number with no mark means an inactive call. Active and inactive are the calls of the source. The calls were made as follows: active = growth percent below 10; inactive = the rest.
# Test system: T-47D breast
# Assay: NCI-60 one-dose screen, 48 h (100 = growth as untreated, 0 = no growth, -100 = all killed)
# Conditions: 10 µM unless noted
row,Compound,growth
1,CN1CCN(C(=O)Oc2cc3c(c4ccccc24)[C@H](CCl)CN3C(=O)c2cc3cc(OCCCN4CCC4)ccc3[nH]2)[C@H]2CSSC[C@H]21,-12.9% (active)
2,N#Cc1cc(-c2ccc3ncnc(N4CCc5cc(F)c(Cl)cc54)c3c2)cnc1N,25.8%
3,CC1=NN(C2=NC(=O)C(CC(=O)Nc3ccccc3C(F)(F)F)S2)C(c2ccc(N(C)C)cc2)C1 (stereo not drawn),48%
4,O=C1Nc2ccccc2/C1=C/C(=O)c1cc2ccccc2oc1=O,83.2%
5,Cc1ccccc1NC(=O)c1cccc(NC(=O)CCl)c1,74.8%
6,Cn1cc(-c2cc(N)n3nc(-c4c[nH]c5ccccc45)cc3n2)c2cc(Br)ccc21,-82.7% (active)
7,Nc1nc2cc(-c3ccc4ncnc(NCc5ccccc5)c4c3)ccc2o1,-53.6% (active)
8,O=C(N/N=C/c1ccc(-c2cccc([N+](=O)[O-])c2)s1)c1[nH]c2ccc(Br)cc2c1-c1ccccc1,92.5%
9,Cc1nc(Nc2ccccn2)sc1C1=NNC(c2ccccc2F)C1 (stereo not drawn),33.5%
10,CC(C)(C)c1ccc(OCc2nc3ccccc3n2-c2cccc(N)c2)cc1,32.3% and 99.1%
11,CC1=C(C(=O)OCc2ccccc2)C(c2cccc3ccccc23)n2c(nc3ccccc32)N1 (stereo not drawn),30.2%
12,Cc1cc(=O)oc2cc(OCC(O)CNN3C(=O)c4cccc5c(N6CCN(C)CC6)ccc(c45)C3=O)ccc12 (stereo not drawn),109%
13,CN(C)CCOc1ccc(C(=O)C2[C@H](c3ccc(Cl)cc3)[C@@H](c3ccccc3)NC23C(=O)Nc2ccc(Cl)cc23)cc1 (stereo partly drawn),-81.7% (active)
